Several values for one entry are separate records, joined by “and”; a condition that tells them apart may be missing. Equal entries are not always repeated. Some structures have more than one record in an assay (separate samples or runs), and their calls can disagree. Activity calls are given as the source filed them. A call without a number means that no potency is given here. The call rests on the fitted dose curve; in most records, active means well fitted curve in the direction sought with a large enough effect in the signal ratio in the repeat runs (not every such curve was filed as active); inconclusive means weak or mixed curves, or effect the other way; inactive means no such curve, though single readings can be large or run the other way; the % refers to the signal ratio.

40 molecules from PubChem BioAssay (Tox21) can be followed below.
Potency means the concentration at half of the fitted maximal effect.

Sequence of Estrogen receptor (Homo sapiens) (P03372 whole entry, looked up): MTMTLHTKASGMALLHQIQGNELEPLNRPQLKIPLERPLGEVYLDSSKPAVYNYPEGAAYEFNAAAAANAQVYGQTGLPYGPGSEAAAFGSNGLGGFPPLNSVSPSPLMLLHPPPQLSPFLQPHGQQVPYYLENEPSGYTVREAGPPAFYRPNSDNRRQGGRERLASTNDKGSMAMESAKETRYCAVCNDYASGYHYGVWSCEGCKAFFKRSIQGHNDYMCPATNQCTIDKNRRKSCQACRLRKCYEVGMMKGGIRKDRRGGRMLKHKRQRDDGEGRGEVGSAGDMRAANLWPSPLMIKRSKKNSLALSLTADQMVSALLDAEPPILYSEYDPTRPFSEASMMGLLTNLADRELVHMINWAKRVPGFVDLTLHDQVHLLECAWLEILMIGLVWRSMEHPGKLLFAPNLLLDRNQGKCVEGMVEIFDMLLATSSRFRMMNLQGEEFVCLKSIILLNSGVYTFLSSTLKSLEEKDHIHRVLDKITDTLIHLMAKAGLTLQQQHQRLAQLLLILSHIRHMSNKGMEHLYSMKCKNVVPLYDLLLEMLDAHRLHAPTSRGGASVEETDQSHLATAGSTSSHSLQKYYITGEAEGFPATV

For this experiment, the target named is Estrogen receptor (Homo sapiens) (UniProt P03372). Briefly: qHTS assay to identify small molecule antagonists of the estrogen receptor alpha (ER-alpha) signaling pathway (AID 743069). The settings on record: HEK293 ER-alpha-UAS-bla, beta-lactamase ratio, antagonist mode; series mostly up to 69.4 µM. The source says:
National Center for Advancing Translational Sciences [NCATS]
NIH Chemical Genomics Center [NCGC]
U.S. Environmental Protection Agency [EPA]
National Institutes of Environmental Health Sciences [NIEHS]
National Toxicology Program [NTP]
U.S. Food and Drug Administration [FDA]
Estrogen receptor (ER), a nuclear hormone receptor, plays an important role in development, metabolic homeostasis and reproduction. Two subtypes of ER, ER-alpha and ER-beta have similar expression patterns with some uniqueness in both types. Endocrine disrupting chemicals (EDCs) and their interactions with steroid hormone receptors like ER causes disruption of normal endocrine function. To identify the compounds that inhibit ER signaling, an ER-alpha-UAS-bla GripTiteTM cell line (Invitrogen, Carlsbad, CA, USA) containing a beta-lactamase reporter gene under the control of an Upstream Activator Sequence (UAS) stably integrated into HEK293 cells was used to screen the Tox21 10K compound library.
Tox21 Assay Protocol Summary:
ER-alpha-bla cells were cultured in assay medium containing 2% charcoal stripped FBS overnight in the culture flasks before the assay was performed. The cells were dispensed at 5,000 cells/5 uL of assay medium per well into black wall/clear-bottom 1536-well plates using a Multidrop Combi (ThermoFisher Scientific, Waltham, MA) dispenser. After the assay plates were incubated at a 37C and 5% CO2 for 4 hr, 23 nL of compounds dissolved in DMSO, positive controls or DMSO only was transferred to the assay plate by a Pintool station (Kalypsys, San Diego, CA), followed by addition of 1 uL of 17beta-estradiol in assay medium using a Flying Reagent Dispenser (Aurora Discovery, San Diego, CA). The plates were incubated at 37C and 5% CO2 for 18 hr. Then 1 uL of LiveBLAzerTM B/G FRET substrate was added using a Flying Reagent Dispenser, the plates were incubated at room temperature for 2 hours, and fluorescence intensity was measured by an Envision plate reader (PerkinElmer, Shelton, CT).
For `CCN(CC)C(=O)SCc1ccc(Cl)cc1`, the Potency result was “inactive”.
Then `Cc1ccc2c(c1N)C(=O)c1ccccc1C2=O`, with “inactive”.
To `CCC(C)(C)c1ccc(O)cc1` belongs “inactive”.
For `CC(C)=CC1C(C(=O)OCc2coc(Cc3ccccc3)c2)C1(C)C` (stereo not given), the Potency entry was “inactive”.
Then `CCN(N=O)C(N)=O`, with “inactive”; and `CCCCCCCCOC(=O)c1ccccc1C(=O)OCCCCCCCC`, with “inactive”.
To `CCCCCCCCC(=O)NCc1ccc(O)c(OC)c1` belongs “inactive”.
To `Brc1ccc(Oc2cc(Br)c(Br)cc2Br)c(Br)c1` belongs “inactive”; to `O=P(Oc1ccccc1)(Oc1ccccc1)Oc1ccccc1`, “inactive”.
In the case of `N#Cc1cc(Br)c(O)c(Br)c1`, the Potency entry was “inactive”.
To `CCCCC(CC)COC(=O)Cl` (stereo not given) belongs “inactive”.
Then `Clc1nc(Cl)nc(Cl)n1`, with “inactive”; and `NNC(=S)NN`, with “inactive”; and `CNC(=O)N(C)c1nnc(C(C)(C)C)s1`, with “inactive”.
Then `CC(C)Oc1cc(-n2nc(C(C)(C)C)oc2=O)c(Cl)cc1Cl`, with 61.6 µM [inconclusive] (active); and `COC(=O)c1sccc1S(=O)(=O)NC(=O)Nc1nc(C)nc(OC)n1`, with “inactive”; and `CC(C)c1ccc(CO)cc1`, with “inactive”.
In the case of `COP(=S)(OC)Oc1ccc([N+](=O)[O-])cc1`, the Potency entry was “inactive”.
Then `CCC(C)c1cc([N+](=O)[O-])cc([N+](=O)[O-])c1O` (stereo not given), with “inactive and 6.92 µM [inhibitor] (active)”; and `Nc1c(Cl)cc([N+](=O)[O-])cc1Cl`, with “inactive”; and `CC(C)NC(C)C`, with “inactive”.
Then `O=[N+]([O-])c1ccc(O)c([N+](=O)[O-])c1`, with “inactive”.
Then `N#CC(Br)Br`, with “inactive”.
Consider `CCCCCCOC(=O)c1ccccc1C(=O)OCCCCCC`, for which the Potency entry is “inactive”.
To `Oc1ccc(-c2ccccc2)cc1` belongs “inactive”; to `Nc1cccnc1`, “inactive”; to `Nc1ccc(-c2ccccc2)cc1`, “inactive”.
To `CC1(C)C(C=C(Cl)Cl)C1C(=O)OC(C#N)c1cccc(Oc2ccccc2)c1` (stereo not given) belongs “inactive”; to `O=P(O)(O)CCCl`, “inactive”; to `O=[N+]([O-])c1cccc2ccccc12`, “inactive”.
For the molecule `CC(C)C(=O)OCC(C)(C)C(OC(=O)C(C)C)C(C)C` (stereo not given), the Potency result was “inactive”.
Then `CCCCNC(=O)n1c(NC(=O)OC)nc2ccccc21`, with “inactive”; and `NNC(N)=S`, with “inactive”; and `COP(=O)(OC)OC`, with “inactive”.
To `Cc1ccccc1[N+](=O)[O-]` belongs “inactive”; to `CCC(C)(c1ccc(O)cc1)c1ccc(O)cc1`, 616 nM [inconclusive] (active) and 309 nM [inconclusive] (active); to `OCC(O)CO`, “inactive”.
To `CCCCN(CCCC)N=O` belongs “inactive”.
On to `CCN(CC)C(=O)/C(Cl)=C(\C)OP(=O)(OC)OC`, for which the Potency entry is “inactive”.
Then `NCc1cccnc1`, with “inactive”.
